Source: PubChem BioAssay (National Center for Advancing Translational Sciences (NCATS))
a7 integrin act = integrin-mediated muscular dystrophy alleviation activation. alpha7betagal myoblasts, beta-gal FDG fluorescence, 48 h. Potency, µM (doses to about 38.3 µM), for inactives: at the highest dose activation, hits mostly activators. 350,000 tested, 0.064% active. AID 624291;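 further: potency means the concentration at half of the fitted maximal effect; 100% = response of the positive control SU9516; nearly all actives have a fitted effect of over 60% in size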
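Alpha7betagal+/- myoblasts (passage 13) were plated 16-24 hr, then exposed to compounds (1:260 dilution of DMSO stock) for 48 hours at 37C. After MPER lysis, β-galactosidase reporter activity was read as FDG fluorescence (ex 480/em 540) after 30 minutes.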
ClpP mod = qHTS Assay for Activators of ClpP | purified B. subtilis ClpP, FRET peptide cleavage, 20 min | AID 651965, 2013 | Potency, µM (highest dose often 57.5 µM), inactives show top-dose activity change, negative = active | 340,000 tested, 1.9% active; active means well fitted falling curve with a large enough effect; inconclusive means small, poorly fitted or top-dose-only effect; inactive means no such curve, though single readings can be large or run the other way; further: potency means the concentration at half of the fitted maximal effect; the source files actives as falling curves though it sought activators and does not explain the sign; nearly all actives have a fitted effect of over 65% in size
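FRET quenching reversal measured ClpP activation: 10 microg/mL B. subtilis ClpP at pH 8 with the FRET-FV decapeptide, read at 430 nm after 320 nm excitation. The 20-min minus 0-min signal was scaled between DMSO/no-enzyme wells and ADEP (5.8 microM final).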
Anesthetic bind = binds horse apoferritin like a general anesthetic; P02791; apoferritin/1-aminoanthracene competitive binding, fluorescence; Potency, µM (titrated, usually from 77.5 µM), without a hit: at the top dose activity change, negative = displacement, actives largely listed as inhibitors; 350,000 tested, 0.074% active; AID 485281; further: potency means the concentration at half of the fitted maximal effect; on the % scale 0 is the no-effect control and ±100 the full control effect; nearly all actives have a fitted effect of over 20% in size
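Apoferritin-based anesthetic binding model; compound displacement of fluorescent 1-AMA measured as endpoint fluorescence after 10 minutes at room temperature, scaled to free-ligand and complex controls.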
GRP78 ERSR act = induces the endoplasmic reticulum stress response in human glioma cells | 420,000 tested, 0.02% active | Potency, µM, for the others: at the top dose activation, actives largely listed as activators | U87-MG GRP78 promoter luciferase reporter, 16 h | AID 602332; further: potency means the concentration at half of the fitted maximal effect; series mostly up to about 76 µM; % of control where 0% means no effect; nearly all actives have a fitted effect of over 35% in size
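ERSR induction read as luciferase luminescence (Bright-Glo, 10 min at room temperature) in stably transfected human U87-MG glioma cells exposed to compounds for 16 h, using GRP78 as sensor.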
CBFb RUNX1 block = inhibitors of human CBF-beta and RUNX1 interaction | 230,000 tested, under 10 active | Q01196+Q13951 | AlphaScreen CBFb-His/RUNX1-biotin binding, biochemical | AID 1477 | Potency, µM (titrated, usually from 59.8 µM), for the others: at the highest dose activity, negative = inhibition, usual class: inhibitors; further: % of control where 0% means no effect
Target sequence (Q01196 whole entry, looked up): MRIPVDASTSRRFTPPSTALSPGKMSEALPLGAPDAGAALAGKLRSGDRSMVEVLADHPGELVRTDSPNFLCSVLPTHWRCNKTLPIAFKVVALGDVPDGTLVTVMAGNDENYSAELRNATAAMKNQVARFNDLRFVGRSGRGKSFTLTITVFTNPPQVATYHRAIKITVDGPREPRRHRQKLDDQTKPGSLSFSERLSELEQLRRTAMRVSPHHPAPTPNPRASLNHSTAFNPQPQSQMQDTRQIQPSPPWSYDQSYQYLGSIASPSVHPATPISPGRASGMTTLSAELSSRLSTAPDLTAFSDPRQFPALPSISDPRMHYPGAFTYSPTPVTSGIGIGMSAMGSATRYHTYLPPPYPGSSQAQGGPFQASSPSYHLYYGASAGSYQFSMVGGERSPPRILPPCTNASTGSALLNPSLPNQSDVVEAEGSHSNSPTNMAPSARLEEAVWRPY
Target sequence (Q13951 whole entry, looked up): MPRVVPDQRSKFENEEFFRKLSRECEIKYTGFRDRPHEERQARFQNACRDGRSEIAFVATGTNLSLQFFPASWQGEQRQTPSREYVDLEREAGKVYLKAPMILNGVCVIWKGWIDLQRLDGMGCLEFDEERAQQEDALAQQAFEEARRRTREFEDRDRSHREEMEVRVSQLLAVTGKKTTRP
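CBFb-His/RUNX1-biotin, 30 nM each, preincubated 20 min RT; compound 15 min RT; Ni + streptavidin beads 50 ng each, 90 min RT; AlphaScreen read.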
N370S GC mod = inhibits or activates N370S mutant glucocerebrosidase. 330,000 tested, 0.092% active. Potency, µM (series often up to 59.4 µM), for inactives: at the highest dose activity change, negative = inhibition, actives largely listed as inhibitors. N370S GC spleen homogenate, 4MU-glucoside fluorescence. P04062;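 further: potency means the concentration at half of the fitted maximal effect; 0% = full enzyme activity and -100% = no enzyme basal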
Starred values were filed as active, the others as inactive. This is one part of a sample in which hits are shown more often than they occur. Unless noted, the call rests on the fitted dose curve; in most records, active means well fitted curve in the direction sought with a large enough effect; inconclusive means small, poorly fitted or top-dose-only effect, or another doubt; inactive means no such curve, though single readings can be large; an effect the other way counts as inactive or inconclusive.

For CC1(C)CC(=O)c2cc(C(=O)NC3CCSC3=O)c(=O)n(-c3ccccc3)c2C1 (stereo not drawn) the results were a7 integrin act 7.7%, ClpP mod 25.1µM*, Anesthetic bind -9.9%, GRP78 ERSR act -2.1%, CBFb RUNX1 block 5.7% and N370S GC mod 5.5%.
COCc1c(C(=O)N2CCN(C)CC2)cnn1-c1ncc2c(n1)-c1ccccc1CCC2 was read as GRP78 ERSR act -2.8%.
CC(C)(C)c1ccc(-c2n[nH]c(=S)n2-c2ccccc2)cc1 was read as a7 integrin act 11.4%, ClpP mod 8.91µM*, Anesthetic bind -6.9%, GRP78 ERSR act -4.9% and N370S GC mod 5.9%.
For CCCn1c2c(c(O)c(C(=O)Nc3ccc(OC)cc3)c1=O)CCCC2 the results were a7 integrin act 13.2%, ClpP mod 28.2µM*, Anesthetic bind -7.0%, GRP78 ERSR act -3.3%, CBFb RUNX1 block 0.4% and N370S GC mod 2.6%.
Screening CCOC(=O)C1CCCN(c2nc3c(S(=O)(=O)c4ccc(CC)cc4)nnn3c3ccsc23)C1 (stereo not drawn) returned ClpP mod 31.6µM*, Anesthetic bind -13.1% and GRP78 ERSR act -2.3%.
`COc1cc(CN2CCCC(n3cc(C(=O)N4CCCC4)nn3)C2)cc(OC)c1` (stereo not drawn) gave GRP78 ERSR act 1.2%.
Screening COc1cc2nc(N3CCOCC3)nc(NC(C)C)c2cc1OC returned ClpP mod 3.5%.
For CCOC(=O)c1cc(-c2cccs2)nc2onc(C)c12 the results were a7 integrin act 32.3%, ClpP mod 31.6µM*, Anesthetic bind 95.7%, GRP78 ERSR act -9.3%, CBFb RUNX1 block -1.4% and N370S GC mod 22.2%.
Screening O=[N+]([O-])c1ccc(N2CCN(c3ccccc3F)CC2)nc1 returned a7 integrin act 5.62µM*, ClpP mod 0.9%, Anesthetic bind -4.1%, GRP78 ERSR act -5.2% and N370S GC mod -12.6%.
Cc1nnc(NCc2ccccc2)c2ccccc12 was read as a7 integrin act 15.5%, ClpP mod -3.4%, Anesthetic bind -23.3%, GRP78 ERSR act -4.4% and N370S GC mod 2.1%.
CCCCCCCCCC[n+]1cc(Br)cc(Br)c1 was read as ClpP mod -0.2% and GRP78 ERSR act -7.5%.
O=C1NCCN1C(=O)C12CC3CC(CC(C3)C1)C2 was read as a7 integrin act -15.5%, ClpP mod 0.0%, Anesthetic bind 14.1µM*, GRP78 ERSR act -8.4%, CBFb RUNX1 block -7.7% and N370S GC mod 12.5%.
For O=Cc1c(Cl)nc2ccccn12 the results were a7 integrin act 10.1%, Anesthetic bind -4.3%, GRP78 ERSR act -2.0%, CBFb RUNX1 block 1.2% and N370S GC mod -2.4%.
Screening O=C(Nc1cccnc1)c1cc2c(ccc3ccccc32)o1 returned a7 integrin act -6.0%, ClpP mod 25.1µM*, Anesthetic bind -12.7%, GRP78 ERSR act 1.5%, CBFb RUNX1 block 4.2% and N370S GC mod 4.9%.
N#Cc1c(N2CCOCC2)nc(-c2ccco2)c2c1CCCC2 was read as a7 integrin act -18.6%, ClpP mod 35.5µM*, Anesthetic bind -13.8%, GRP78 ERSR act 2.3%, CBFb RUNX1 block inconclusive and N370S GC mod inconclusive.
CCn1cc(C2C(C(=O)Nc3cc(C)ccn3)=C(C)NC3=C2C(=O)CC(C)(C)C3)c(C)n1 (stereo not drawn) was read as a7 integrin act 17.1%, ClpP mod 10µM*, Anesthetic bind 234.5%, GRP78 ERSR act -2.6%, CBFb RUNX1 block 3.6% and N370S GC mod 28.4%.
Screening CC(C)c1ccc2oc(-c3ccc(NC(=O)c4ncn[nH]4)cc3)nc2c1 returned a7 integrin act -62.5%, ClpP mod inconclusive, Anesthetic bind -5.2%, GRP78 ERSR act 14.8%, CBFb RUNX1 block -4.8% and N370S GC mod -1.7%.
